A selection: hits, their analogues and other compounds. The true share with any hit is near 2.2%.
Platelet DG rel: platelet dense granule release activity. human platelet-rich plasma, SFLLRN dense granule ATP release, luminescence. inhibition, %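 (compounds screened at 7.5 µM in platelet-rich plasma)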. actives 0.22% (n = 300,000). AID 1663;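 active means mean replicate score, as percent of positive control, at or above 50; inconclusive means mean below 50 but at least one replicate at or above 50; inactive means mean and every replicate below 50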
CHT block: inhibitors of human choline transporter CHT; actives 0.86% (n = 310,000); AID 488975; B-score at 10 µM; CHT-expressing cells, membrane potential dye, choline response; stronger effect = lower value; Q9GZV3;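 active means B-score over 3 SD under the library average, and starting fluorescence ratio not unusually high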;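 further: choline stimulus applied at its EC90 after an EC20 pre-addition; B-score computed on integrated fluorescence ratio after choline addition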
Target sequence (Q9GZV3 whole entry, looked up): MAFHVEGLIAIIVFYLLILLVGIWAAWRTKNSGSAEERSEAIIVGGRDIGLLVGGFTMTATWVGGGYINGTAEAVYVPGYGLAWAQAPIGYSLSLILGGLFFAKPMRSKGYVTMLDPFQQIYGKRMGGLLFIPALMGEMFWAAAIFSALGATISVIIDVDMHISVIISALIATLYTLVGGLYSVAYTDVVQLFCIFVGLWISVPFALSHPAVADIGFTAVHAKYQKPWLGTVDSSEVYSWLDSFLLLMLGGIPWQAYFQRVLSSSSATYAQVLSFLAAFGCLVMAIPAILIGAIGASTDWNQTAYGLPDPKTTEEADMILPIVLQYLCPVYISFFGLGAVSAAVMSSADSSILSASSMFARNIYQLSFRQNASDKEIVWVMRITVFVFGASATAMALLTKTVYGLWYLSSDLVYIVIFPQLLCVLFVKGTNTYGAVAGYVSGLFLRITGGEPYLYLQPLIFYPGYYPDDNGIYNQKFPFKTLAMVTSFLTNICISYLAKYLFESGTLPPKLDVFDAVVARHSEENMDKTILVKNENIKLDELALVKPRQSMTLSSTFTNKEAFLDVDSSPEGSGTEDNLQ
HIF activator: HIF pathway transcriptional activation | U2OS HRE-luciferase reporter, luminescence; normalized: DMSO 0%, desferrioxamine 100% | activation, % at 7.5 µM (by protocol) | actives 0.32% (n = 300,000) | AID 1910;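 active means mean activation of at least 10% of the iron chelator positive control signal, with at least half of replicates also reaching 10%; inconclusive means mean and replicate majority disagree about reaching 10%; inactive means mean and most replicates under 10%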
CHT PAM: human CHT allosteric activation; CHT-expressing cells, membrane potential dye, choline EC20; stronger effect = higher value; LV-AA mutant CHT in HEK293 cells; B-score at 10 µM; actives 0.49% (n = 310,000); AID 488977;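 active means initial fluorescence not abnormally high and integrated response B-score, plate-corrected, over 3 SD above library mean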
VLA-4 inh: inhibition in a human VLA-4 binding assay. AID 2557. P13612. VLA-4 expressing cells, ligand binding flow cytometry. actives 0.2% (n = 330,000). inhibition, % (about 7 µM as worked out from the volumes in the protocol); in the data active means inhibition above about 50%
AI-2 QS mod: modulators of Vibrio harveyi AI-2 quorum sensing system; AID 2094; activity change, % at 7.5 µM; actives 0.4% (n = 300,000); Vibrio harveyi JMH597 AI-2 luminescence/OD600 ratio, 9 h; stronger effect = lower value; strain lacks LuxN and CqsS sensors; 0 = neutral-control median; in the data active means activity change below about -75%, passing the limit was not always enough; inconclusive means no clear call, values can overlap the other calls;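 further: luminescence divided by OD600 gain over 9 h not by final OD600 alone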
Large screens that a line does not name were inactive.

O=C(Nc1nnc(C2CCCO2)s1)c1cccs1 (centres undefined)	none
NC(=O)c1ccc(NS(=O)(=O)c2ccc(Br)s2)cc1	none (no result: Platelet DG rel, CHT block, HIF activator, CHT PAM, AI-2 QS mod)
O=C(O)c1cnc2[nH]c3ccccc3n2c1=O	none
Cc1nnsc1C(=O)N/N=C/c1ccc2ccccc2c1O	HIF activator 115
O=C(COc1ccc(C(=O)O)cc1)Nc1cccc(C(F)(F)F)c1	none
Cc1cccc(N2CCN(C(=O)c3ccc(S(=O)(=O)N(C)c4ccccc4)cc3)CC2)c1C	none (no result: Platelet DG rel, CHT block, HIF activator, CHT PAM, AI-2 QS mod)
O=C1/C(=C/c2ccc([N+](=O)[O-])cc2)Oc2cc(O)ccc21	AI-2 QS mod -83
O=C(/C=C/c1ccc(Br)cc1)NC(=S)NNC(=O)c1ccco1	AI-2 QS mod -100.0
COc1ccccc1NC(=O)Cc1ccc(-c2ccccc2)cc1	none
Cc1ccc(NC(=O)[C@@H]2CCCN2S(=O)(=O)c2ccc(Cl)cc2)cc1	none (no result: Platelet DG rel, CHT block, HIF activator, CHT PAM, AI-2 QS mod)
O=C(Nc1nnc(-c2ccco2)o1)c1cccc(Cl)c1	AI-2 QS mod -134
Cc1noc(C)c1NC(=O)N(C)C[C@H]1Oc2ccc(NS(=O)(=O)c3ccc(F)cc3)cc2C(=O)N([C@H](C)CO)C[C@@H]1C	none (no result: Platelet DG rel, CHT block, HIF activator, CHT PAM, AI-2 QS mod)
O=c1nc(Nc2ccc(Br)cc2)sc2ccc([N+](=O)[O-])cc12	none
N=c1c(C(=O)NC2CCCCC2)cc2c(=O)n3ccccc3nc2n1CCc1ccccc1	CHT PAM 7.3
CC(C)Oc1ccc(C(=O)NCCCNC(=O)c2cccnc2)cc1	none
Cc1ccc2oc(C(=O)NC3CCS(=O)(=O)C3)cc(=O)c2c1 (centres undefined)	none
O=C(CN1CCCC1)N/N=C/c1c(O)ccc2ccccc12	HIF activator 28
CC(C)c1ccc(-c2c(C#N)c(N)nc3c2CCCCC3)cc1	HIF activator 268
CC1CCN(Cc2c(C(=O)N/N=C/c3ccccc3O)nnn2-c2nonc2N)CC1	HIF activator 31
c1ccc2nc(-c3ccc(N4CCOCC4)cc3)ccc2c1	Platelet DG rel 57
Cc1cc(C(=O)c2ccc3ccccc3c2)c(C)o1	none
CCOC(=O)c1c(-c2ccccc2)oc2cc(CN(C)C)c(O)c(CN(C)C)c12	HIF activator 12
O=c1c2[nH]cnc2n(-c2cccc(Br)c2)c(=O)n1Cc1ccccc1	none
O=C(CSc1nnc2c3ccccc3c3ccccc3c2n1)Nc1ccccc1F	Platelet DG rel 55
COc1cc(N)c(C(=O)c2nccc3cc(OC)c(OC)cc23)cc1OC	none
C=CCN(C(=O)c1csnn1)C(C(=O)NCc1ccc(F)cc1)c1ccccc1 (centres undefined)	none
CCOc1cc(/C=C/c2cccc[n+]2C)ccc1OCC(=O)Nc1ccc(C)cc1	none
N/C(Cc1ccc(Cl)cc1)=N\OC(=O)c1ccccc1	AI-2 QS mod -90
COc1ccc(C(C(N)=O)c2ncc(C(F)(F)F)cc2Cl)cc1OC (centres undefined)	none
CC(=O)c1cccc(NC(=O)CN(C)S(=O)(=O)c2cccc3nsnc23)c1	HIF activator 14
COc1cc(CCC(=O)OCC(=O)Nc2ccc(Br)cc2F)cc(OC)c1OC	none
CC(=O)Nc1ccc(S(=O)(=O)Nc2nnc(Cc3ccc(Cl)cc3)s2)cc1	none (no result: AI-2 QS mod)
Cc1ccc(Nc2c(-c3ccccn3)nc3ccc(C)cn23)cc1	HIF activator 122.3
C=CCN1C(=O)c2ccccc2Sc2ccc(C(=O)NC(C)C)cc21	none
Cc1cnc(NC(=O)C2CCC(C(C)(C)C)CC2)s1 (centres undefined)	none
CC1C(=O)N(Cc2ccccc2F)c2ccccc2N1C(=O)c1c(F)cccc1F (centres undefined)	CHT block -5.12
CCOC(=O)CNC(=O)CSc1nnc(Cn2cnc3ccccc32)n1C	HIF activator 12
CC(=C\c1ccccc1)/C=C1/SC(=S)N(CCCC(=O)O)C1=O	none
Cc1cccc(C)c1OCC(O)CN1CCC(CN2C(=O)c3cccc4cccc(c34)C2=O)CC1 (centres undefined)	CHT block -6.3
COc1cccc(OCCNC(=O)c2cccc(OC)c2)c1	Platelet DG rel 53.4
COc1cccc2sc(Nc3nc(-c4ccccn4)cs3)nc12	HIF activator 94
Nc1c2c(nc3ccccc13)CCCC2=O	none
CCOC(=O)c1sc(NC(=O)C2CC(=O)N(c3ccc4c(c3)OCCO4)C2)nc1C (centres undefined)	none (no result: Platelet DG rel, CHT block, HIF activator, CHT PAM, AI-2 QS mod)
Cc1cc(=O)[nH]c(N=N/C(=N/Nc2ccc(O)cc2)c2ccccc2)n1	Platelet DG rel inconclusive, HIF activator 12.0
CCN(CC)S(=O)(=O)c1cccc(C(=O)N/N=C(\C)c2ccc(O)cc2O)c1	HIF activator 13
C#CCOCCOCCOCCNc1nc(N2CCN(C(=O)CCCCCCCCCCNC(=O)[C@H]([C@@H](C)CC)n3cc(CCCCCN)nn3)CC2)nc(N2CCN(C(=O)CCCCCCCCCCNC(=O)[C@@H]([C@H](C)CC)n3cc(CCCCCN)nn3)CC2)n1	none (no result: Platelet DG rel, HIF activator, AI-2 QS mod)
Cc1nn2c(NCc3cccnc3)c3c(nc2c1-c1ccccc1)CCC3	none (no result: Platelet DG rel, HIF activator)
COC(=O)c1ccc(CNC(=O)CN(CCC(C)C)S(=O)(=O)c2ccc3c(c2)OCCO3)cc1	none
COc1ccc(C(=O)/C=C/C(=O)N(CC(=O)NC2CCCCC2)CC2CCCO2)c(O)c1 (centres undefined)	HIF activator 16
COc1ccc(O)c(/C=N/NC(=S)Nc2cccc(S(=O)(=O)N(C)C)c2)c1	HIF activator 42
Cc1noc(C)c1COC(=O)c1cc(F)c(F)cc1Cl	none
O=C(Nc1nc(-c2ccccn2)cs1)c1ccc(Br)s1	AI-2 QS mod -95.1
CC(C)(C)n1nc(-c2ccc(Cl)cc2)c2c(N)ncnc21	Platelet DG rel 72
COc1cc(C(=O)Nc2ccc3c(c2)nc(C)n3C)cc(OC)c1OC	CHT PAM 6.5
CCN1/C(=C/C(C)=C/c2sc3ccccc3[n+]2CC)Sc2ccccc21	AI-2 QS mod -170 (no result: VLA-4 inh)
CCOC(=O)c1cc2c(=O)n3ccccc3nc2n(CCCOC)c1=NC(C)=O	CHT PAM 13 (no result: Platelet DG rel, HIF activator, AI-2 QS mod)
C=CCn1c(N2CCCCCC2)nc2c1c(=O)[nH]c(=O)n2C	HIF activator 30
O=C(Nc1ccccc1)n1ccc(-c2ccc(-n3ccnc3)cc2)n1	none
COCCn1c(=NC(=O)c2ccc(S(=O)(=O)N3CCCc4ccccc43)cc2)sc2cc(S(C)(=O)=O)ccc21	HIF activator 105
CC(C)C(NC(=O)CCNC(=O)c1ccc([N+](=O)[O-])cc1)c1nc2ccccc2[nH]1 (centres undefined)	none (no result: Platelet DG rel, CHT block, HIF activator, CHT PAM, AI-2 QS mod)
CN1CCN(c2ccc(-c3ccc4ccccc4n3)cc2)CC1	Platelet DG rel 79 (no result: CHT block, CHT PAM, VLA-4 inh)
O=C(/C=C/c1cn(-c2ccccc2)nc1-c1ccccc1)Nc1ccc(C(=O)O)cc1	HIF activator 16.0
Fc1cc(F)cc(Nc2nc(Cl)nc(NC3CCCC3)n2)c1	none (no result: Platelet DG rel, CHT block, HIF activator, CHT PAM, AI-2 QS mod)
Cn1c(=O)[nH]c(=O)c2c1nc(N1CCN(Cc3ccccc3)CC1)n2CCSc1ncccn1	none
O=S(=O)(Nc1ccc(C(F)(F)F)cc1)c1cccs1	AI-2 QS mod -84.9
CSc1nc(C)cc(C)c1C#N	HIF activator 103
